In ChEMBL document CHEMBL3988442, “University of Dundee, Small-Polar-MMV Screening Library” (2021):
Hit rate of the full screen: of about 48,000 compounds, about 13,000 (27%) showed an effect of 50% or more. This is one part of the list.

These compounds were tested on Wolbachia pipientis (assay: Anti-Wolbachia Cell-Based Screen). Conditions: 5 µM.
Type: functional
Parameters: scale not given: in the data most compounds retested in dose-response had high values

| Compound | Percent Effect |
| --- | --- |
| O=C(CCCc1ccccn1)N1CCC(Nc2cccnn2)CC1 | -8.554% |
| CCc1cc(O)nc(C2CCCN2C(=O)COC)n1 (configuration not stated) | 126% |
| Cc1cn2nc(N3CCCC3Cn3nc(C)nc3C)sc2n1 (configuration not stated) | 128.5% |
| Cc1cccc(C(C)NCC2CCS(=O)(=O)CC2)c1 (configuration not stated) | -4.903% |
| Cc1cc(N(C)C)nc(NC2CCc3nc(C)nn3C2)n1 (configuration not stated) | 0.6524% |
| Cn1cc(CC(CNC(=O)Nc2cccc(Cl)c2)C(N)=O)cn1 (configuration not stated) | 3.636% |
| CC(=O)NCc1ccc(-c2ccccc2C(=O)O)cn1 | 125.9% |
| CCc1cnc(CNC(=O)N2CCCC(c3ncc[nH]3)C2)s1 (configuration not stated) | -16.47% |
| COCC1CN(C(=O)Nc2cc(Br)ccc2F)CCO1 (configuration not stated) | -0.1525% |
| CNC(=O)[C@H]1C[C@@H]2CN(Cc3cccc(C)c3)C[C@H]1O2.O=C(O)C(F)(F)F | 116.6% |
| COc1cc(CN2CCCCCC2c2cccs2)cc(OC)c1OC (configuration not stated) | 88.88% |
| CCS(=O)(=O)N1CCOC2(CCCN(c3cccc(C#N)c3)C2)C1 (configuration not stated) | -4.449% |
| Cc1noc(C)c1CN(C)C(=O)c1ccc2c(c1O)OC(C)(C)C2 | -18.28% |
| CCn1cc(CN2C[C@H]3CC[C@@H]2CN(C(=O)c2cnccn2)C3)cn1 | 6.074% |
| Cc1cc(NC(=O)NCC(O)c2ccc(Cl)cc2Cl)n(C)n1 (configuration not stated) | 1.838% |
| C=C(C)COc1ccccc1CN1CCC(C(=O)NCC)C1 (configuration not stated) | 91.68% |
| Cn1cnc(S(=O)(=O)N2CC3(CCN(c4ccccc4)C3)C2)c1.O=C(O)C(F)(F)F | 94.4% |
| CNC(=O)CCc1cc(C)nc(C2CCCN2)c1 (configuration not stated) | -6.068% |
| N#Cc1ccc(CS(=O)(=O)NC(=O)c2ccc(C#N)cc2)cc1 | 0.6106% |
| CC(C)(NS(C)(=O)=O)c1nc(-c2ccc(F)c(F)c2)no1 | 108% |
| CN(C)C(C(=O)N1Cc2ccccc2C1)c1ccccc1F (configuration not stated) | -6.272% |
| O=C(C1CCS(=O)(=O)CC1)N1CCC(c2ccc(F)cc2)C1 (configuration not stated) | -11.81% |
| Cc1cc2ccccc2n1CCC(=O)N1CCN(C)CC1C(N)=O (configuration not stated) | 104.9% |
| CC(C)OCc1ncn2c1CN(CC1CC1)CCC2.O=C(O)C(F)(F)F | 10.37% |
| CCc1ccccc1OC1CN(C(=O)CN(C)Cc2ccncc2)C1 | 0.8406% |

| Compound | Percent Effect |
| --- | --- |
| COc1ccc(N2CCCN(CC(=O)N3CCNC(=O)C3)CC2)cc1 | -7.971% |
| CC(C)N1CCO[C@H]2CN(C(=O)c3ccc(N(C)C)cc3)C[C@H]21 | -8.625% |
| O=C(c1ccc(-c2cnco2)cc1)N1CCC(Nc2cccnn2)CC1 | 107% |
| CS(=O)(=O)N[C@@H]1CN(Cc2ccc3ccccc3c2)C[C@H]1O | 117% |
| CCn1c(CN2CCCC2)nnc1C1CCN(Cc2cccnc2)CC1 | -3.145% |
| O=C(c1scc2c1OCCO2)N1CCC(Cc2cccc(CO)c2)C1 (configuration not stated) | -12.67% |
| Cn1ccnc1C(=O)NC[C@@H]1OC[C@H]2CN(CC3CC3)CC[C@H]21.O=C(O)C(F)(F)F | -43.28% |
| Cc1ccc(C2(CN3CCN(c4ncccn4)CC3)CCNCC2)nc1 | -14.8% |
| COCC(=O)N1CCCC2(CCN(c3cncnc3)C2=O)C1 (configuration not stated) | -8.381% |
| COc1cccc2c(=O)n(CCN3CCNCC3)cnc12 | 4.244% |
| Cc1cnn(C2(C(=O)O)CCN(c3ccnc4cc(Cl)ccc34)CC2)c1 | -21.78% |
| CC(NC(=O)NCC1(N2CCCCC2)CCCCC1)c1nncn1C (configuration not stated) | 3.494% |
| O=C(CCNC(=O)c1sccc1-c1ccccc1)NC1CCS(=O)(=O)C1 (configuration not stated) | 26.53% |
| CC(C)=CCN(C)C1CCCN(Cc2noc(C)n2)C1 (configuration not stated) | 0.8027% |
| CCN(C(=O)c1ccccc1I)C1CC(=O)NC1=O (configuration not stated) | 4.049% |
| O=C(C[C@@H]1COC[C@H]2CN(CC3CCOCC3)C[C@@H]12)N1CCCCO1.O=C(O)C(F)(F)F | -14.45% |
| Cc1nc(C)n(C2CCCN(C(=O)CCCNc3ncccn3)C2)n1 (configuration not stated) | 110% |
| CCn1cnnc1Cc1nc2c([nH]1)CC(c1ccc(Cl)cc1)CNC2=O (configuration not stated) | 5.995% |
| Cc1noc(C(C)C)c1C(=O)NCCCN1CCCCCC1=O | 122% |
| COc1ccc(C(=O)N2CCC(C3CCN(c4ncccn4)CC3)C2)o1 (configuration not stated) | -7.407% |
| O=C(c1ccc(-n2ccnc2)cc1)N1CCCC(n2ccnc2)C1 (configuration not stated) | 120.2% |
| Cc1cn2c(=O)c(-c3ccnc(N4CCC[C@@H]4CO)n3)cnc2s1 | 87.72% |
| O=C(O)C(F)(F)F.c1ccc(NC[C@@H]2CCC[C@@H]3CN(c4ncccn4)C[C@@H]32)nc1 | 13.12% |
| Cc1cccc(-n2cc(C(=O)N3CCn4c(C)nnc4C3)nn2)c1 | 7.104% |
| O=C(NCCc1cccc(F)c1)c1nc2c(s1)CCCN2C(=O)C1CC1 | 109.4% |

| Compound | Percent Effect |
| --- | --- |
| COc1ccc(-c2noc([C@@H](C)NC(=O)CC(C)C)c2C(=O)O)cc1 | 0.3938% |
| CC(C)Oc1cccc(Cc2nc3c([nH]2)CCCNC3=O)c1 | 11.57% |
| O=C(NCCC(O)c1ccco1)c1ccccc1Br (configuration not stated) | 14.27% |
| COc1cccc(C(=O)NCCCN2CCc3ccccc3C2)c1OC | -7.552% |
| Nc1nc(CNc2ncnc3c2CCN(Cc2ccoc2)CC3)cs1 | -10.72% |
| CC(=O)N1CCOC(c2cncc(CCC(=O)N(C)C)n2)C1 (configuration not stated) | 131.5% |
| CCN(CC)c1ccc(C(=O)N(C)Cc2c(C)noc2C)cn1 | 3.136% |
| NCC1Cc2cc(-c3cncc(C(=O)N4CCOCC4)n3)cc(Cl)c2O1 (configuration not stated) | -2.851% |
| CN(C)CCO[C@H]1C[C@@H](O)C12CCN(c1cnccn1)CC2 | 0.5833% |
| Cc1ccccc1-n1cnnc1SCCOCC1CCCO1 (configuration not stated) | -11.81% |
| CCOc1ncc(NC(=O)c2ccccn2)c(OCC)n1 | 0.09854% |
| COc1cccc(F)c1C(C)NC(=O)NCc1ccnc(C)n1 (configuration not stated) | 15.11% |
| c1ccc2sc(CN3CCOC(Cn4cccn4)C3)nc2c1 (configuration not stated) | 18.8% |
| COCCNc1nc(-c2ccc(S(=O)(=O)N3CCCCC3)cc2)cs1 | 16.68% |
| CN(C)c1ccc(CN(CCCn2ccnc2)Cc2c[nH]cn2)cc1.O=C(O)CC(O)(CC(=O)O)C(=O)O | -12.92% |
| Cc1cc(C)c2c(N3CCN(CCN4CCOCC4)CC3)ncnc2n1 | 8.578% |
| CC(NS(C)(=O)=O)C(=O)N(C)Cc1csc(-c2cccs2)n1 (configuration not stated) | -6.188% |
| O=C(CC(F)(F)F)NCC(O)c1ccc2ccccc2c1 (configuration not stated) | -2.994% |
| CCC(C(=O)NCc1ccncc1)N(c1ccc(F)cc1)S(C)(=O)=O (configuration not stated) | -11.09% |
| COC1CCN(C(=O)Cn2nc(C)cc2C)CC1 | -14.02% |
| CCN(C(=O)c1cccc2c1OCO2)c1ccc(Br)cn1 | -0.9868% |
| O=C(NCc1cccs1)C1CCCN(c2cc(-n3cncn3)ncn2)C1 (configuration not stated) | -5.792% |
| CN(Cc1nccn1C)CC1CCOc2ccccc2C1 (configuration not stated) | 12.56% |
| CCOCCCNC(=O)C1(C)CCC(=O)N1c1ccccc1OC (configuration not stated) | 128.9% |
| O=C(O)c1cccc(CN2CCCC(c3ccn[nH]3)C2)c1 (configuration not stated) | 109.3% |

| Compound | Percent Effect |
| --- | --- |
| Nc1nc2c(c(N3CCC(CCn4cccn4)CC3)n1)CCNCC2 | 1.454% |
| CCn1cc(S(=O)(=O)N2CCCC3(CC=CNC3=O)C2)c(C)n1 (configuration not stated) | 118.1% |
| COCCNc1ncc(-c2cccc(OC)c2)c(-c2nccn2C)n1 | 73.04% |
| Cc1nc(C)n(CC2CCCN(Cc3cccnc3)C2)n1 (configuration not stated) | 89.08% |
| COc1cccc2c1OCC(Cc1cnc(N)c(C)c1)C2 (configuration not stated) | 43.69% |
| N[C@H]1CC[C@@H](Nc2nccc(CCC(F)(F)F)n2)CC1 | 2.361% |
| O=C1CCC2(CCCN(C(=O)C3CCCC3)C2)CN1CCc1c[nH]cn1 (configuration not stated) | -4.42% |
| CCc1nonc1NC(=O)C(C)Oc1ccccc1F (configuration not stated) | -3.063% |
| Cc1cc(C)n(CC2CCCN2C(=O)c2nccc3ccccc23)n1 (configuration not stated) | 117.1% |
| CC(C)(C(=O)NCCCc1nc2ccccc2[nH]1)n1cc(Cl)cn1 | -7.293% |
| O=C(C(C1CC1)C1CC1)N1CCC(n2ccnn2)CC1 | -3.228% |
| Cc1cc(C[C@@H]2COC[C@H]2NCc2ccc(Br)s2)on1.O=C(O)CC(O)(CC(=O)O)C(=O)O | -4.105% |
| COCc1cc(CC2(NC3CCCCC3)COC2)no1 | 18.94% |
| CCOc1cccc(NCc2cnc(N3CCN(C)CC3)nc2)n1 | 6.944% |
| Cc1nc(CN2CCCCC2Cn2cncn2)nc2ccccc12 (configuration not stated) | 1.919% |
| CC(=O)c1cnc(NCCN2CCCC2)nc1C | 107.9% |
| CCc1nnc2n1CCN(C(=O)c1cc(Br)c[nH]1)C2 | 2.696% |
| Cl.c1cnc2c(c1)cc(C1CCOCC1)n2CCN1CCOCC1 | -3.513% |
| Cn1cccc1C(=O)NCc1cnc2n1CCN(C(N)=O)CC2 | -2.634% |
| Cc1ccc(=O)n(CC2(O)CCN(Cc3c(F)cccc3F)CC2)n1 | 89.56% |
| CN1CCN(C(=O)c2ccc3c(c2)[nH]c(=O)n3C2CCCC2)CC1 | 14.39% |
| CCC[C@@H]1CN(S(=O)(=O)c2ccc3[nH]c(=O)[nH]c3c2)C[C@H]1NC(C)=O | -12.43% |
